“And” between values parts separate entries of the source, which are not always exact repeats. Equal values may be shown once. More than one record can exist for a structure, and the calls need not agree. The source made the active and inactive calls. A call without a number means that no potency is given here. Calls come from the whole dose curve.
Potency is the fitted concentration of half-maximal effect.

Chain of Acetylcholinesterase (Homo sapiens) (P22303 whole entry, looked up): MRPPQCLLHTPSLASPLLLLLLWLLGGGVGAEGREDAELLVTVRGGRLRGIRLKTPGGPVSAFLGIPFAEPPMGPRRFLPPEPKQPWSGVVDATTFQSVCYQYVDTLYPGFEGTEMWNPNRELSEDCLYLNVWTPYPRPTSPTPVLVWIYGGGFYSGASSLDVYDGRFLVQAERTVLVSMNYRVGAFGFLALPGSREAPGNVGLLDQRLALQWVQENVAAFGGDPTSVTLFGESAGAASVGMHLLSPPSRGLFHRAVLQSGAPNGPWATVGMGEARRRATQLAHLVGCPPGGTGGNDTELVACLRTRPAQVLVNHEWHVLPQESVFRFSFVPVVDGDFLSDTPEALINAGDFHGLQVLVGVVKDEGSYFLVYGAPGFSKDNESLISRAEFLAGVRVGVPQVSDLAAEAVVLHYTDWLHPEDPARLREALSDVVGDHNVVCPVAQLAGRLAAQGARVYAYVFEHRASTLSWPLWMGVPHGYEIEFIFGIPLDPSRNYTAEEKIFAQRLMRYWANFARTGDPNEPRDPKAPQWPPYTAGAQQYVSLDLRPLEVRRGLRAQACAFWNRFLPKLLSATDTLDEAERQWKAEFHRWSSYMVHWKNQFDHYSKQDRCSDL

For the experiment, the target named is Acetylcholinesterase (Homo sapiens) (UniProt P22303). The experiment in a line: Acetylcholinesterase (AChE) small molecule antagonists: enzyme-based qHTS assay with human liver microsomes (AID 1347399). Note: nearly all actives have a fitted effect of over 60% in size. Conditions: Potency: qHTS inhibition; series mostly up to 115 µM. An excerpt:
National Center for Advancing Translational Sciences [NCATS]
Division of Preclinical Innovation [DPI]
U.S. Environmental Protection Agency [EPA]
National Institutes of Environmental Health Sciences [NIEHS]
National Toxicology Program [NTP]
U.S. Food and Drug Administration [FDA]
Acetylcholinesterase (AChE) is the primary cholinesterase in the body that hydrolyzes a key neurotransmitter, acetylcholine. Inhibition of AChE activity can lead to neurotoxicity. The known inhibitors include organophosphorous pesticides (OP), chemical warfare agents, drugs, and various phytochemicals. Some compounds like OP compounds may need metabolic activation to be active AChE inhibitors. The cytochrome P450 (CYP) superfamily in the human microsomes is responsible for the metabolism of various endogenous and exogenous compounds.
An enzyme-based assay with the recombinant human AChE, human liver microsomes and Amplite Colormetric acetylcholinesterase assay kit (AAT Bioquest, Sunnyvale, CA) was used to evaluate compounds in the Tox21 10K library that need metabolic activation for AChE inhibition. The assay uses 5, 5-dithiobis-(2-nitrobenzoic acid) (DTNB) to quantify the thiocholine produced from the hydrolysis of acetylthiocholine by AChE.
Tox21 Assay Protocol Summary:
For the enzyme-based AChE assay with microsomes addition, a mixture of human AChE (50 mU/mL) and human liver microsomes (0.25 mg/mL, final concentration) in 3 uL/well was dispensed into black, clear-bottom 1536-well plates using a Multidrop Combi dispenser (Thermo Scientific, MA). Then, 23 nL of compound or DMSO (vehicle control) was transferred into the assay plates by a Pintool Station (Wako Automation, CA). Following compound addition, 1 uL of NADPH (0.25 mg/mL, final concentration) was transferred to the assay plate by a Flying Reagent Dispenser (Beckman Coulter, CA). The plates were incubated for 30 min at 37 C and 5% CO2, followed by the addition of 4 uL of colorimetric detection cocktail solution (DTNB, acetylthiocholine) into each well using a Flying Reagent Dispenser (Beckman Coulter, CA) and then 10 min incubation at room temperature.
Consider `C[C@]12CC[C@H]3[C@@H](CC[C@@]45O[C@@H]4C(O)=C(C#N)C[C@]35C)[C@@H]1CC[C@@H]2O`, for which the Potency result was “inactive”.
With `Cc1[nH]c(=O)n(C(C)(C)C)c(=O)c1Cl`, the Potency entry was “inactive”.
The result for `C1CC2OC2CC1C1CO1` (stereo not given) reads “inactive”; that for `CC(Br)C(=O)O` (stereo not given), “inactive”.
For `CCCCN(CCCC)SN(C)C(=O)Oc1cccc2c1OC(C)(C)C2`, the Potency was 573 nM (active) and 3.56 µM (active).
The result for `COCCl` reads “inactive”; that for `Nc1ccccc1C(=O)O`, “inactive”.
The result for `Cc1ccc(N)cc1Cl` reads “inactive”; that for `c1ccc2c(c1)Oc1ccccc1O2`, “inactive”.
As for `CC(C#N)CCC#N` (stereo not given), the Potency result is “inactive”.
The result for `CCC[CH2][Sn]([Cl])([Cl])[Cl]` reads “inactive”.
The result for `Nc1c(Cl)c(Cl)nc(C(=O)O)c1Cl` reads “inactive”; that for `CC(C)(Cl)Cl`, “inactive”.
The result for `CCOP(=S)(OCC)SCCSCC` reads “inactive”.
For the compound `CCC(C)(CC)c1cc(NC(=O)c2c(OC)cccc2OC)on1`, the Potency result was “inactive”.
The result for `CCCN(CCC)N=O` reads “inactive”; that for `[O-][Cl+2]([O-])O`, “inactive”; that for `CC(=O)C=C(C)C`, “inactive”.
The result for `CN(N=O)c1ccccc1` reads “inactive”.
As to `O=[N+]([O-])c1ccc([As](=O)(O)O)cc1`, the Potency entry was “inactive”.
For the compound `Cc1cccc([N+](=O)[O-])c1`, the Potency result is “inactive”.
The result for `[N-]=[N+]=[N-]` reads “inactive”; that for `CCCCOC(=O)c1ccccc1C(=O)OCCCC`, “inactive”.
The result for `CCC12COCN1COC2` reads “inactive”; that for `Cc1cc(Cl)ccc1O`, “inactive”.
The result for `Cc1ccc(N)cc1N` reads “inactive”.
As for `CCOP(=S)(OCC)Oc1cnc2ccccc2n1`, the Potency entry was “inactive and 1 µM (active)”.
The result for `C=C(C)CCl` reads “inactive”.
The result for `COc1ccc2c3c1O[C@H]1[C@@H](O)C=C[C@H]4[C@@H](C2)N(C)CC[C@@]341` reads “inactive”; that for `Nc1ccc(Cc2ccc(N)cc2)cc1`, “inactive”; that for `CNC(=O)Oc1ccccc1OC(C)C`, 22.5 µM (active) and 22.4 µM (active).
For the compound `CCCC1COC(Cn2cncn2)(c2ccc(Cl)cc2Cl)O1` (stereo not given), the Potency entry was “inactive”.
The result for `CCNc1nc(NC(C)(C)C)nc(SC)n1` reads “inactive”.
The result for `CC(C)(C)OOC(C)(C)C` reads “inactive”; that for `CCCCCCCCCCCC#N`, “inactive”.
For `CCCCN(CC)C(=O)SCCC`, the Potency result is “inactive”.
The result for `O=c1[nH]c2ccccc2c(=O)o1` reads “inactive”; that for `CCc1cccc(C)c1N(C(=O)CCl)C(C)COC` (stereo not given), “inactive”.
The result for `C#CC(C)(C)NC(=O)c1cc(Cl)cc(Cl)c1` reads “inactive”.
The result for `CN(C)N=O` reads “inactive”.

The record behind these values is PubChem BioAssay (Tox21).
